In PubChem BioAssay AID449762 (Southern Research Specialized Biocontainment Screening …, 2010) one finds inhibition data, which are given here for 93 compounds.

Screen size: about 330,000 compounds; about 1,900 (0.58%) were called active. Not shown: some 4% with an inconclusive outcome. Only a sample is shown. Entries with a potency or affinity are not part of this list. Values without a mark were called inactive. Rule as the data show it: inconclusive = inhibition above about 70% without an active follow-up result; inactive = below that.

The nature of the experiment: M. tuberculosis growth inhibition, HTS (AID 449762).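 Also: bacterial growth assessed after seven days of incubation.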 To be noted: M. tuberculosis H37Rv growth inhibition, 7H9 media; at 25 µM; stronger effect = higher value.
Consider `COc1ccc(NC(=S)N2CCC(N(C)CCN3CCOCC3)CC2)cc1`, for which the inhibition is 2.62%.
For `COc1ccccc1C(=O)NCCC(=O)N1CCN(c2ccccc2O)CC1`, the inhibition was 1.15%.
As to `COc1ccc(-c2csc3ncnc(N4CCN(c5ccccc5Cl)CC4)c23)cc1`, the inhibition was 50.3%.
For the compound `CCOc1ccccc1N1CCN(c2ncnc3scc(-c4ccc(OC)cc4)c23)CC1`, the inhibition was -0.51%.
To `COc1ccc(-c2csc3nc(-c4ccccc4F)oc(=O)c23)cc1` belongs -1.39%; to `COc1ccc(-c2nc3scc(-c4ccc(OC)c(OC)c4)c3c(=O)o2)cc1`, 11.9%; to `CCN(CC)c1ccc(C2C(C(C)=O)C(=O)CC(C)(O)C2C(C)=O)cc1` (stereo not drawn), -4.35%.
To `C1CN(c2nc3nonc3nc2N2C[C@H]3CC[C@H]2C3)CCS1` belongs -11%; to `CCNC(=S)N(CCc1c(C)[nH]c2ccccc12)Cc1cccnc1`, -3.56%.
To `CN1CCN(C(=O)CCN2C(=O)/C(=C\c3ccccc3F)SC2=S)CC1` belongs -5.52%.
For the compound `COc1ccc(-c2c(C#Cc3ccsc3)c3cc(Br)ccc3n2C)cc1`, the inhibition was 8.44%.
Consider `COc1ccc(C#Cc2c(-c3ccccc3)n(C)c3ccccc23)cc1`, for which the inhibition was 6.76%.
For the compound `COc1cc(CNCCO)cc(Cl)c1OCc1ccccc1Cl`, the inhibition was 1.99%.
With `COc1cc(CNCc2ccccc2)cc(Cl)c1OC`, the inhibition was -0.38%.
In the case of `CCN(C(=O)c1cnc2scc(C)n2c1=O)c1ccccc1C` it was -2.4%; in that of `COc1ccc(NC(=O)CC(Cc2ccc(Cl)cc2)C(=O)O)cc1` (stereo not drawn), 1.62%.
Turning to `Cc1cccc(C)c1NC(=O)CN(C)C(=O)c1ccccc1Cc1ccccc1`, the inhibition is 2.81%.
To `Cc1cc(C)n2nc(SCC(=O)NC(=O)c3ccccc3Cl)nc2n1` belongs 1.71%; to `Cc1nn(-c2ccccc2)c2[nH]c(=O)c(CNCc3ccc4c(c3)OCO4)cc12`, -4.36%.
In the case of `CC(C)(C)c1nn(-c2ccccc2)c2[nH]c(=O)c(CNc3ccc4c(c3)OCCO4)cc12` it was 52.8%; in that of `Cc1ccccc1NC(=O)C1CCN(S(=O)(=O)c2cccc3nonc23)CC1`, 4.17%; in that of `CCC[C@@H]1C[C@@H](C(=O)N[C@H]([C@@H](C)O)[C@H]2O[C@H](SC)[C@H](O)[C@@H](O)C2O)N(C)C1` (stereo partly drawn), 59.1%.
To `Cc1ccc(NC(=O)[C@@H](CC(C)C)NC(=O)[C@@H]2Cc3ccccc3CN2)cc1` belongs 2.07%.
Regarding `CCOC(=O)C(C)Sc1ccc2nnc(CCNS(=O)(=O)c3ccc(C)cc3)n2n1` (stereo not drawn), the inhibition is 1.94%.
Regarding `Cc1cc(C(F)(F)F)cc(NNC(=O)NC(=O)c2ccccc2Cl)n1`, the inhibition was 10.6%.
In the case of `COC(CNS(=O)(=O)c1ccc(S(=O)(=O)NC2CC2)cc1)OC` it was 1.93%.
Take `Cc1ccc(S(=O)(=O)NNC(=O)Nc2ccc(Cl)cc2)cc1`: the inhibition is 0.2%.
In the case of `COc1cc(SC)ccc1C(=O)NCCOc1ccc(Cl)cc1` it was 64.9%.
Regarding `O=C(Nc1ccc(N2CCN(C(=O)c3ccco3)CC2)cc1)c1ccccc1`, the inhibition was 2.03%.
As to `O=C(Nc1ccc(N2CCN(C(=O)c3ccco3)CC2)cc1)c1ccco1`, the inhibition was -1.95%.
For `NC(=O)CC(NC(=O)Cc1ccc(Br)cc1)c1ccc(NCc2ccccn2)c([N+](=O)[O-])c1` (stereo not drawn), the inhibition is 3.35%.
Take `O=C(CN1C(=O)S/C(=C/c2cc(Br)cs2)C1=O)N1CCOCC1`: the inhibition is 5.49%.
To `COCCNC(=O)c1ccccc1NC(=O)CCSc1ccccc1` belongs -2.26%; to `CCC1CCCCN1Cc1nc2c(c(=O)n(C)c(=O)n2C)n1CCC(C)C` (stereo not drawn), -0.27%.
In the case of `COc1ccc(-c2c(-c3cccc(C)c3)oc3ccc(-c4ccc5c(c4)OCO5)cc23)cn1`, the inhibition is -1.67%.
In the case of `Cc1cccc(-c2oc3ccccc3c2-c2ccc3c(c2)OCO3)c1`, the inhibition is 52.4%.
On to `Cc1c(Cl)c([N+](=O)[O-])nn1CCCC(=O)Nc1ccc(Cl)cc1Cl`, for which the inhibition was 5.86%.
In the case of `CC1=NOC(=O)/C1=C\c1ccc(-c2ccc(Br)cc2C(=O)O)o1`, the inhibition was -4.04%.
With `CC1=NOC(=O)/C1=C\c1ccc(-c2cccc(Cl)c2)o1`, the inhibition was 60.5%.
To `Cc1c(NC(=S)Nc2cccc(Cl)c2)c(=O)n(-c2ccccc2)n1C` belongs 7%; to `Cc1cccc(NC(=O)CN2CCN(C(=O)COc3cccc(Br)c3)CC2)c1C`, 1.13%.
As to `CCOC(=O)c1sc(NCCNc2nc(C)c(C(=O)OCC)s2)nc1C`, the inhibition was -6.54%.
For `COc1ccc(NC(=O)CSc2nc(N)c(C(=O)Nc3ccc(N(C)C)cc3)s2)cc1`, the inhibition is 15.8%.
As to `CCOC(=O)c1sc(SCC(=O)Nc2ccc(N(C)C)cc2)nc1N`, the inhibition was 1.23%.
Turning to `CCOC(=O)CSc1nnc(N)s1`, the inhibition was -0.59%.
For the compound `COc1cccc(CN(C)CC(=O)Nc2c(C)cccc2C(C)C)c1`, the inhibition is 1.22%.
To `O=C(c1csc2ccccc12)N1CCN(c2ccc(Cl)c(Cl)c2)CC1` belongs 2.65%; to `N[C@@H](Cc1cc(Br)c(O)c(Br)c1)C(=O)O`, 1.75%; to `N[C@@H](Cc1ccc(N(CCCl)CCCl)cc1)C(=O)O`, -2.59%.
On to `NC(CS(=O)O)C(=O)O` (stereo not drawn), for which the inhibition was 5.82%.
Regarding `N[C@@H](Cc1cc(I)c(O)c(I)c1)C(=O)O`, the inhibition is -4.28%.
On to `Cc1ccc(C(=O)NCC(=O)OCC(=O)c2ccc(Cl)s2)cc1`, for which the inhibition was 13.4%.
To `O=C(NC1CCSc2ccccc21)c1cc(S(=O)(=O)N2CCOCC2)ccc1F` (stereo not drawn) belongs -1.41%; to `O=C(NC1CC1)c1cc(=O)c2ccccc2o1`, -13.4%.
As for `COc1cc2c(cc1Cl)C(=O)C(F)(c1ccccc1)C(=O)N2` (stereo not drawn), the inhibition was -6.77%.
With `Cc1nnc(SCc2ccc(C(=O)Nc3cc(Cl)ccc3C)cc2)s1`, the inhibition was -1.77%.
`COc1ccc(OC)c(NC(=O)c2ccc(CSc3nnc(C)s3)cc2)c1`: the inhibition is 49.4%.
As to `CCOc1ccc(NC(=O)CSc2nnc(COc3c(C)cccc3C)o2)cc1`, the inhibition was -12.7%.
As for `COc1cc(NC(=O)Cc2ccccc2)c(C(=O)O)cc1OC`, the inhibition is 5.42%.
On to `COc1ccc(-n2nnnc2CNC(=O)C(=O)c2c[nH]c3ccccc23)cc1`, for which the inhibition is 1.52%.
To `COc1ccc(-c2c(-c3ccccc3OC)sc3ccccc23)cc1OC` belongs 11.5%; to `CCOC(=O)Cc1cn(C(=O)OC(C)(C)C)c2ccccc12`, -4.41%.
To `Cc1ccc(NC(=O)CNCc2cccs2)c(Br)c1` belongs 1%; to `CC(=O)c1ccc(NC(=O)CNCc2cccs2)cc1`, -3.9%; to `CSCCC(NC(=O)c1ccco1)C(=O)NC1CCC(C)CC1` (stereo not drawn), -5.12%.
`O=S(=O)(c1ccc2c(c1)OCCO2)C1CCC(S(=O)(=O)c2c(F)cccc2F)CC1` (stereo not drawn): the inhibition was -1.16%.
For the compound `CC[n+]1c(/C=C/N(C)c2ccccc2)oc2ccc(Cl)cc21`, the inhibition is -7.91%.
In the case of `CC[n+]1c(/C=C/N(C)c2ccccc2)oc2ccc(F)cc21` it was -7.16%.
Regarding `COC(=O)c1ccc(NC(=O)CSc2nnc(C)n2CC2CCCO2)cc1` (stereo not drawn), the inhibition is -1.12%.
In the case of `CC(OC(=O)c1cccc(NS(C)(=O)=O)c1)C(=O)Nc1ccc2c(c1)OCO2` (stereo not drawn) it was -1.53%; in that of `Cc1nn(-c2ccccc2)c(C)c1/C=N/NC(=O)c1cc(O)cc(O)c1`, 0.86%.
On to `Cc1ccc(/C=N/NC(=O)CSc2nc3ccccc3c(=O)n2-c2ccccc2C)s1`, for which the inhibition is 6.56%.
With `Cc1cc(C(=O)N/N=C/c2c(C)nn(-c3ccccc3)c2C)n[nH]1`, the inhibition is -1.35%.
Take `Cc1ccc(-n2c(SCC(=O)N/N=C/c3c(C)nn(-c4ccccc4)c3C)nc3ccccc3c2=O)cc1`: the inhibition was 12%.
Turning to `CCCCNC(=O)CSc1nnc(Cc2ccc(Cl)c(Cl)c2)c(=O)[nH]1`, the inhibition is 4.24%.
`O=c1ccc(=O)n2n1CC(O)C2`: the inhibition was 1.79%.
In the case of `Cc1cc(Cl)c(S(=O)(=O)Nc2ccc(S(=O)(=O)N3CCOCC3)cc2)cc1OCC(N)=O` it was 5.99%; in that of `CC(C)Cn1c(N)c(C(=O)COC(=O)Cc2cccc(C(F)(F)F)c2)c(=O)n(C)c1=O`, 3%.
Regarding `CCOC(=O)N/N=C(C)/C=C/c1ccccc1`, the inhibition is -3.41%.
To `Cc1ccc(OCC(=O)NCc2cccnc2)cc1` belongs -0.13%; to `CC1CCN(C(=O)c2ccc(CSc3nc4ccncc4n3Cc3ccc(F)cc3)cc2)CC1`, -5.51%.
For `CCCOc1ccc(CC(=O)NCC2(c3ccccc3)CCOCC2)cc1OC`, the inhibition is 5.05%.
In the case of `Cc1ccc(N(CC(=O)NC2CCCC2)C(=O)CCC(=O)Nc2nccs2)cc1C` it was -7.45%; in that of `C=CCNC(=O)CN1CCC(n2nnc3cc(C(F)(F)F)ccc32)CC1`, -4.99%; in that of `O=C(CN1CCC(n2nnc3ccccc32)CC1)NCc1cccs1`, -0.03%.
With `O=C(CN1C(=O)/C(=C/c2ccccc2)SC1=S)NC1C=CS(=O)(=O)C1` (stereo not drawn), the inhibition was 2.53%.
To `COc1cccc(C2C3=C(N=c4s/c(=C\c5ccc(O)cc5)c(=O)n42)c2ccccc2CC3)c1OC` (stereo not drawn) belongs 65.1%.
Take `COc1cccc(C2C3=C(N=c4s/c(=C\c5ccccc5O)c(=O)n42)c2ccccc2CC3)c1OC` (stereo not drawn): the inhibition is 4.34%.
To `COc1ccccc1NC(=O)c1ccccc1C(=O)N(C)Cc1ccccc1` belongs -2.3%; to `Cc1cc(C)nc(SCC(=O)O)n1`, 0.26%.
With `O=C(c1ccc2nc[nH]c2c1)N1CCc2ccccc2C1`, the inhibition was -3.52%.
`Cc1ccc(NC(=O)CN(C)C(=O)Cn2ncc(Cl)c(Cl)c2=O)cc1`: the inhibition was 28.7%.
Take `CCC(=O)Nc1ccc(C(=O)Cn2ncc(Cl)c(Cl)c2=O)cc1`: the inhibition was -3.99%.

The term inhibition denotes the change of the read-out against control, counted positive when it falls.
